Data on 7 compounds can be found in PubChem BioAssay (NCATS).

Molecules are shown by their SMILES. Results filed as inconclusive are left out. Where a call stands in place of a potency, no number is given. A number with no mark means an inactive call. Active and inactive are the calls of the source. The call rests on the fitted dose curve; in most records, active means well fitted cell-killing curve with a large enough effect; inconclusive means small, poorly fitted or top-dose-only effect, or effect the other way; inactive means flat fitted curve, though single readings scatter.

The test deals with Tov112D. Description: Primary qHTS to identify gynecologic anti-cancer compounds using libraries of approved drugs and bioactive compounds (AID 1345084). Further: nearly all actives have a fitted effect of over 55% in size. The settings on record: Gynecologic cancer cell panel viability, ATPlite luminescence, 48 h; series mostly up to 57.5 µM. A digest of the protocol: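 Cells, 1,000 per well, plated 16 h, then exposed 48 h at 37 C to compounds. Viability by ATPlite luminescence after 15 min at room temperature.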
In general terms: Quantitative high-throughput screening tests each substance at several concentrations.
With `CCc1ccc(Cc2ccc3c(c2)[C@]2(OC3)O[C@H](CO)[C@@H](O)[C@H](O)[C@H]2O)cc1`, the Potency result is “inactive”.

Turning to `C=C(C(=O)O)C1CCC2(C)CCC(O)C(=C)C2C1` (configuration not stated), the Potency result was “inactive”.

In the case of `C=C(C)C1CCC2(C(=O)O[C@@H]3O[C@H](CO[C@@H]4O[C@H](CO)[C@@H](O)[C@H](O)[C@H]4O)[C@@H](O)[C@H](O[C@@H]4O[C@@H](C)[C@H](O)[C@@H](O)[C@H]4O)[C@H]3O)CCC3(C(=O)O)C(CCC4C5(C)CCC(O)C(C)(C)C5CCC43C)C12` (some centres not stated), the activity change, negative = cytotoxicity is 11.4% [at 11.6 µM].

On to `CC(NC(=O)C(O)C(C)C)C(=O)NC1C(=O)N(C)CCc2ccccc21` (configuration not stated), for which the Potency result was “inactive”.

In the case of `CNC(C)C(=O)NC(C(=O)N1CCCC1c1nc(C(=O)c2ccc(F)cc2)cs1)C1CCCCC1` (configuration not stated), the Potency result is “inactive”.

For the compound `CC(=O)O[C@@H]1[C@H](O)[C@@H](O[C@@H]2O[C@@H](C)[C@H](O[C@@H]3OC[C@@H](O)[C@H](O[C@@H]4OC[C@@H](O)[C@H](O)[C@H]4O)[C@H]3O)[C@@H](O[C@@H]3O[C@H](CO)[C@@H](O)[C@H](O)[C@H]3O)[C@H]2O)[C@H](OC(=O)[C@]23CCC(C)(C)C[C@H]2C2=CCC4[C@@]5(C)CC[C@H](O[C@@H]6O[C@H](C(=O)O)[C@@H](O)[C@H](O[C@@H]7OC[C@@H](O)[C@H](O)[C@H]7O)[C@H]6O[C@@H]6O[C@H](CO)[C@H](O)[C@H](O)[C@H]6O)[C@@](C)(C=O)C5CC[C@@]4(C)[C@]2(C)CC3)O[C@@H]1C` (some centres not stated), the activity change, negative = cytotoxicity was 7.57% [at 6.55 µM].

For `CCN(Cc1cccnc1)C(=O)CN(c1ccc(OC)nc1)S(=O)(=O)c1ccccc1C`, the Potency entry was “inactive”.
